Several values for one entry are separate records, joined by “and”; a condition that tells them apart may be missing. Equal values may be shown once. This is part of a sample that, as a whole, favours compounds with a hit. Of some 79,000 tested, about 15% had one in any assay. Activity calls are given as the source filed them. Rule as the data show it: active = growth inhibition above about 70%; inactive = the rest.
Columns and labels:
[1] = NCI Yeast Anticancer Drug Screen. Data for the rad50 strain (AID 155);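 also: 0% = growth of vehicle-only cultures of the same strain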; settings: S. cerevisiae rad50 strain growth inhibition; at 50.0 µM; hits give high values
Procedure, shortened: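 Compounds were tested on a yeast strain with an engineered DNA damage repair alteration; the reported value is growth inhibition normalised to vehicle treatment.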

[2] = NCI Yeast Anticancer Drug Screen. Data for the sgs1 mgt1 strain (AID 161);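 also: 0% = growth of cultures given vehicle only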; settings: S. cerevisiae sgs1 mgt1 strain, hits give high values
Procedure, shortened: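 Genetically altered yeast, compound exposure, growth inhibition relative to vehicle.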

[3] = NCI Yeast Anticancer Drug Screen. Data for the cln2 rad14 strain (AID 165);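 also: 0% = growth equal to vehicle treated cultures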; settings: S. cerevisiae cln2 rad14 strain, hits give high values
Procedure, shortened: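 Compounds are applied to the cln2 rad14 yeast strain, and growth is then compared with that of vehicle-treated cultures to give inhibition.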

[4] = NCI Yeast Anticancer Drug Screen. Data for the bub3 strain (AID 167); settings: S. cerevisiae bub3 mutant strain, hits give high values
Procedure, shortened: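 Growth of a checkpoint-deficient yeast mutant is measured after compound exposure. Values represent inhibition relative to vehicle.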

[5] = NCI Yeast Anticancer Drug Screen. Data for the mlh1 rad18 strain (AID 175); settings: S. cerevisiae mlh1 rad18 strain growth inhibition, hits give high values
Procedure, shortened: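 Read-out is yeast growth inhibition, calculated against vehicle-only controls. The compound was applied to a strain engineered with DNA damage repair alterations.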

[6] = NCI Yeast Anticancer Drug Screen. Data for the mec2-1 strain (AID 157); settings: S. cerevisiae mec2-1 strain, hits give high values
Procedure, shortened: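 Strain: mec2-1 (DNA repair/cell cycle alteration). Compound exposure, then growth measured; inhibition expressed relative to vehicle.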

[7] = at 5.0 µM (retest, dose inferred, filed as 0.5)
[8] = at 50.0 µM (retest, dose inferred, filed as 5.0)

Measured: growth inhibition

NC(N)=S
inactive: [1] -10.2% and 7% | [2]; at 50.0 µM -6.1% and 9% | [3]; at 50.0 µM 32.8% and 1.9% | [4]; at 50.0 µM 3.75% and 3.8% | [5]; at 50.0 µM 0.35% and -9.45%

N#CC1OC1c1cccc[n+]1[O-] (stereo not drawn)
inactive: [1] 9.05% and 4.6% | [2]; at 50.0 µM 0.85% and -8.7% | [3]; at 50.0 µM -45.9% and -29.5% | [4]; at 50.0 µM -11.7% and -13.9% | [5]; at 50.0 µM -3.15% and 8.5%

Cc1ccc(S(=O)(=O)Nc2cc(=O)[nH]c3c2CCC3)cc1
inactive: [1] -2.05% and 43.4% | [2]; at 50.0 µM 9.25% and -26.8% | [3]; at 50.0 µM -52% and 0.65% | [4]; at 50.0 µM -18% and 24.2% | [5]; at 50.0 µM -6.2% and 2.9%

COC(=O)c1cc([N+](=O)[O-])cc([N+](=O)[O-])c1Cl
active: [6]; [7] 99% | [6]; [8] 99% | [6]; at 50.0 µM 93.2% | [2]; [7] 100% | [2]; [8] 99% | [2]; at 50.0 µM 93.7% | [3]; [7] 77% | [3]; [8] 99% | [3]; at 50.0 µM 92.4% | [4]; [7] 99% | [4]; [8] 99% | [4]; at 50.0 µM 92.8% | [5]; [7] 100% | [5]; [8] 99% | [5]; at 50.0 µM 92.2%

OC1CCCC(O)C1O (stereo not drawn)
inactive: [1] 1.25% and 6.1% | [6]; at 50.0 µM -2.7% and -12.9% | [2]; at 50.0 µM 14.1% and 9.8% | [4]; at 50.0 µM 3.9% and 20.6% | [5]; at 50.0 µM -2.65% and -4.4%

OC1C(O)C2(c3ccccc3)OC1(c1ccccc1)c1ccccc12 (stereo not drawn)
inactive: [6]; at 50.0 µM -5.9% and -2.35% | [2]; at 50.0 µM -5.8% and -5.6% | [3]; at 50.0 µM 4.35% and 2% | [4]; at 50.0 µM -0.25% and -1% | [5]; at 50.0 µM -13.5% and -9.9%

Cc1c2cc(O)c(=O)cc-2oc2cc(O)c(O)cc12
inactive: [1] 45.9% and 30.5% | [2]; at 50.0 µM 36.1% and 50.1% | [3]; at 50.0 µM 20.9% and 31.9% | [4]; at 50.0 µM 36.7% and 47.6% | [5]; at 50.0 µM 40.1% and 34.9%

Cc1ccc(/C=N/Nc2cc(C)c3cccc(C)c3n2)s1
inactive: [6]; [7] -1% | [2]; [7] 3% | [3]; [7] 3% | [4]; [7] 4% | [5]; [7] 13%
active: [6]; [8] 95% | [6]; at 50.0 µM 92.6% | [2]; [8] 93% | [2]; at 50.0 µM 92% | [3]; [8] 95% | [3]; at 50.0 µM 90.3% | [4]; [8] 97% | [4]; at 50.0 µM 90.8% | [5]; [8] 93% | [5]; at 50.0 µM 90%

O=C(O)/C=C/c1cccc(Cl)c1
inactive: [6]; at 50.0 µM 10.2% and -19.9% | [2]; at 50.0 µM 3.25% and -12.2% | [3]; at 50.0 µM -16.1% and 13.5% | [4]; at 50.0 µM -6.7% and -28.2% | [5]; at 50.0 µM 24.8% and 23.6%

CCCOC1N(c2ccc(C)cc2)NC(=O)C1(C)C (stereo not drawn)
active: [6]; [7] 82% | [6]; [8] 94% | [2]; [8] 96% | [3]; [8] 95% | [4]; [8] 93% | [5]; [8] 99%
inactive: [6]; at 50.0 µM 56.6% | [2]; [7] 33% | [3]; [7] 50% | [4]; [7] 49% | [5]; [7] 65% | [5]; at 50.0 µM 68.1%

O=Nc1ccc2ccccc2c1O
active: [6]; [8] 88% | [6]; at 50.0 µM 89.8% | [2]; at 50.0 µM 86.8% | [4]; [8] 93% | [4]; at 50.0 µM 89.5% | [5]; [8] 93% | [5]; at 50.0 µM 84%
inactive: [6]; [7] 3% | [2]; [7] -6% | [2]; [8] 37% | [3]; [7] 25% | [3]; [8] 63% | [3]; at 50.0 µM 58.5% | [4]; [7] 3% | [5]; [7] 14%

Oc1ccc2ccccc2c1N=Nc1ccccn1
inactive: [6]; [7] -4% | [2]; [7] 19% | [3]; [7] 10% | [4]; [7] -26% | [5]; [7] 27%
active: [6]; [8] 96% | [6]; at 50.0 µM 96.7% | [2]; [8] 96% | [2]; at 50.0 µM 97.3% | [3]; [8] 94% | [3]; at 50.0 µM 92.8% | [4]; [8] 92% | [4]; at 50.0 µM 96.7% | [5]; [8] 94% | [5]; at 50.0 µM 97.7%

O=C(Nc1ccc(Cl)c(Cl)c1)OCc1ccco1
active: [6]; at 50.0 µM 93% | [2]; [8] 99% | [2]; at 50.0 µM 92.9% | [3]; [8] 90% | [3]; at 50.0 µM 91.7% | [4]; [8] 81% | [4]; at 50.0 µM 93.1% | [5]; [8] 76% | [5]; at 50.0 µM 92%
inactive: [6]; [7] 38% | [6]; [8] 66% | [2]; [7] 47% | [3]; [7] 35% | [4]; [7] 41% | [5]; [7] 48%

CN(C)c1ccc(C(C#N)(c2ccccc2)c2ccc(N(C)C)cc2)cc1
active: [6]; [8] 92% | [6]; at 50.0 µM 96.2% | [2]; [8] 93% | [2]; at 50.0 µM 94.2% | [3]; [8] 89% | [4]; [7] 80% | [4]; [8] 91% | [4]; at 50.0 µM 97.5% | [5]; [8] 86%
inactive: [6]; [7] 14% | [2]; [7] 48% | [3]; [7] 1% | [3]; at 50.0 µM 59.8% | [5]; [7] 16% | [5]; at 50.0 µM 43.5%

CCOC(=O)C1=C(C)NC(=O)NC1c1ccccc1 (stereo not drawn)
inactive: [1] 9.5% and -7% | [2]; at 50.0 µM -0.15% and 4.45% | [3]; at 50.0 µM -19.1% and 6.95% | [4]; at 50.0 µM -0.9% and 15.2% | [5]; at 50.0 µM 35.9% and -8.4%

O=c1c([N+](=O)[O-])c[nH]c2cc(Cl)ccc12
inactive: [1] -38.3% and 6.4% | [6]; at 50.0 µM 2.25% and -2.2% | [2]; at 50.0 µM -19.2% and 8.3% | [3]; at 50.0 µM 0.25% and 35.5% | [5]; at 50.0 µM -33.7% and 15.8%

O=[N+]([O-])c1ccc2c(c1)C(=Nc1ccccc1)c1cccc([N+](=O)[O-])c1-2
inactive: [1] 6.55% and -21.9% | [6]; at 50.0 µM 16.2% and -12.8% | [3]; at 50.0 µM -36.9% and -24.8% | [4]; at 50.0 µM 8.8% and 8.9% | [5]; at 50.0 µM 20.3% and -26.3%

COC(=O)c1ccc(O)cc1
inactive: [1] 27.3% and 4.9% | [6]; at 50.0 µM 14.6% and 25.4% | [2]; at 50.0 µM 13.8% and 12.4% | [3]; at 50.0 µM 3.9% and 14.8% | [4]; at 50.0 µM -11.6% and -4.5% | [5]; at 50.0 µM 8.9% and -0.35%
